Experimental data as given in PubChem BioAssay (EPA / NIEHS).
Records with an inconclusive call do not appear. The source made the active and inactive calls. The calls were made as follows, unless noted: active = hit-call score of the fitted dose curve at least 0.9, where 1 is the maximum; inactive = score below 0.9.

How the values were obtained:
[1] = read-out: Human Leukocyte Antigen - DR isotype (HLADR), HLA-DRA (gene 3122); test: BSK_3C_HLADR: BioMAP Diversity Plus: 3C Assay for Human Leukocyte Antigen - DR isotype (HLADR) Biomarker Activity (AID 2283019); conditions: primary human endothelial cells (HUVEC); actives raise or lower the signal;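 as to outcome: ELISA of cell-surface HLA-DR on HUVEC 24 h after dosing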
Outline: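 HUVEC, 3C stimulation, 24 h post-dose; HLA-DR by ELISA; bidirectional curve fit vs DMSO baseline; gain or loss of signal scored.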

[2] = read-out: Interleukin-8 (IL8), CXCL8 (gene 3576); test: BSK_3C_IL8: BioMAP Diversity Plus: 3C Assay for Interleukin-8 (IL8) Biomarker Activity (AID 2283020); conditions: primary human endothelial cells (HUVEC); actives raise or lower the signal
Outline: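 ELISA read-out of IL-8 from human umbilical vein endothelium, measured 24 h after chemical dosing. Activity is expressed relative to DMSO negative control, with both increases and decreases fitted.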

[3] = read-out: Monokine induced gamma interferon (MIG), CXCL9 (gene 4283); test: BSK_3C_MIG: BioMAP Diversity Plus: 3C Assay for Monokine induced gamma interferon (MIG) Biomarker Activity (AID 2283021); conditions: primary human endothelial cells (HUVEC); actives raise or lower the signal;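 as to AC50: MIG protein level measured by immunoassay in the treated endothelial cultures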
Outline: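 Read-out is ELISA detection of MIG on human umbilical vein endothelial cells, taken 24 h after dosing. Gain or loss of signal was scored relative to DMSO controls using bidirectional curve fitting.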

[4] = read-out: Matrix Metallopeptidase 1 (MMP1), MMP1 (gene 4312); test: BSK_BE3C_MMP1: BioMAP Diversity Plus: BE3C Assay for Matrix Metallopeptidase 1 (MMP1) Biomarker Activity (AID 2283024); conditions: primary human bronchial epithelial cells; actives raise or lower the signal
Outline: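 Human bronchial epithelial cells (BE3C system) exposed to compound for 24 h; MMP1 then quantified by ELISA. Activity was fitted in both directions relative to DMSO.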

[5] = BSK_3C_Vis: BioMAP Diversity Plus: 3C Assay for Morphology Visualization (AID 2283025); conditions: primary human endothelial cells (HUVEC);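 also: fitted both ways so gain or loss versus DMSO counts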;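 as to AC50: light microscopy image of cell morphology used as background control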
Outline: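 Chemicals were added to primary human umbilical vein endothelium, cells were incubated 24 h, and morphology was then visualized by light microscopy. Gain or loss of signal was fitted bidirectionally relative to DMSO.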

[6] = read-out: Pselectin, SELP (gene 6403); test: BSK_4H_Pselectin: BioMAP Diversity Plus: 4H Assay for Pselectin Biomarker Activity (AID 2283026); conditions: primary human endothelial cells (HUVEC); actives raise or lower the signal
Outline: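 ELISA read-out of P-selectin on human umbilical vein endothelium after 24 h of dosing. Values derive from bidirectional fitting relative to DMSO. Parallel SRB protein staining flagged overt cytotoxicity.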

[7] = BSK_BE3C_SRB: Viability Assessment in the BioMAP Diversity Plus: BE3C Assay (AID 2283028); conditions: primary human bronchial epithelial cells;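 as to AC50: fitted both ways so AC50 may mark signal gain or loss versus DMSO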
Outline: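 Primary human bronchial epithelium; chemical dosing, 24 h; 10% TCA fix, 0.1% SRB stain, A560; bidirectional fit vs DMSO baseline.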

[8] = read-out: Thrombomodulin, THBD (gene 7056); test: BSK_3C_Thrombomodulin: BioMAP Diversity Plus: 3C Assay for Thrombomodulin Biomarker Activity (AID 2283029); conditions: primary human endothelial cells (HUVEC); actives raise or lower the signal
Outline: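 Read-out is ELISA of thrombomodulin on human umbilical vein endothelium 24 h after chemical dosing. Gain or loss of signal is scored relative to DMSO. Overt cytotoxicity is checked in parallel cultures by sulforhodamine B staining.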

[9] = read-out: Urokinase-type plasminogen activator receptor (uPAR), PLAUR (gene 5329); test: BSK_4H_uPAR: BioMAP Diversity Plus: 4H Assay for Urokinase-type plasminogen activator receptor (uPAR) Biomarker Activity (AID 2283030); conditions: primary human endothelial cells (HUVEC); actives raise or lower the signal
Outline: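 HUVEC, 24 h post-dose; uPAR by ELISA; bidirectional fit vs DMSO baseline.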

[10] = read-out: Vascular endothelial growth factor receptor 2 (Homo sapiens) (UniProt P35968); test: BSK_4H_VEGFRII: BioMAP Diversity Plus: 4H Assay for Vascular endothelial growth factor receptor 2 (VEGFR2) Biomarker Activity (AID 2283031); conditions: primary human endothelial cells (HUVEC); actives raise or lower the signal;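 as to AC50: cell-surface VEGFR2 protein level quantified by ELISA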
Outline: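 HUVEC (human primary), 4H system; 24 h post-dose; VEGFRII by ELISA; bidirectional curve fit vs DMSO baseline; gain or loss of signal scored.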

[11] = read-out: Human Leukocyte Antigen - DR isotype (HLADR), HLA-DRA (gene 3122); test: BSK_BE3C_HLADR: BioMAP Diversity Plus: BE3C Assay for Human Leukocyte Antigen - DR isotype (HLADR) Biomarker Activity (AID 2283032); conditions: primary human bronchial epithelial cells; actives raise or lower the signal
Outline: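 ELISA read-out of HLA-DR on human lung bronchial epithelial primary cells, measured 24 h post-dosing. Both increases and decreases were scored relative to DMSO vehicle.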

[12] = read-out: Vascular cell adhesion molecule 1 (VCAM1), VCAM1 (gene 7412); test: BSK_4H_VCAM1: BioMAP Diversity Plus: 4H Assay for Vascular cell adhesion molecule 1 (VCAM1) Biomarker Activity (AID 2283033); conditions: primary human endothelial cells (HUVEC); actives raise or lower the signal;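 as to outcome: cell-surface VCAM-1 protein measured by ELISA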
Outline: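 ELISA read-out of VCAM-1 on human umbilical vein endothelium 24 hours after chemical dosing; gain or loss of signal was fitted relative to DMSO, with sulforhodamine B staining of parallel cultures flagging overt cytotoxicity.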

[13] = read-out: Interferon-gamma inducible Protein 10 (IP10), CXCL10 (gene 3627); test: BSK_BE3C_IP10: BioMAP Diversity Plus: BE3C Assay for Interferon-gamma inducible Protein 10 (IP10) Biomarker Activity (AID 2283034); conditions: primary human bronchial epithelial cells; actives raise or lower the signal
Outline: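 Chemical is dosed onto human lung bronchial epithelial primary cells, cultures are incubated 24 h, and IP-10 is then quantified by ELISA. Gain or loss of signal is fitted in both directions relative to DMSO.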

[14] = read-out: Monokine induced gamma interferon (MIG), CXCL9 (gene 4283); test: BSK_BE3C_MIG: BioMAP Diversity Plus: BE3C Assay for Monokine induced gamma interferon (MIG) Biomarker Activity (AID 2283035); conditions: primary human bronchial epithelial cells; actives raise or lower the signal;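 as to outcome: MIG protein measured by ELISA in BE3C cultures after 24 h of dosing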
Outline: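 ELISA read-out of MIG in human lung bronchial epithelial primary cultures, 24 h post-dosing. Bidirectional curve fit vs DMSO baseline.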

[15] = read-out: Transforming growth factor beta 1 (TGFb1), TGFB1 (gene 7040); test: BSK_BE3C_TGFb1: BioMAP Diversity Plus: BE3C Assay for Transforming growth factor beta 1 (TGFb1) Biomarker Activity (AID 2283036;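 as to outcome: TGF-b1 protein level measured by ELISA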); conditions: primary human bronchial epithelial cells; actives raise or lower the signal
Outline: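 Primary human lung bronchial epithelial cells; compound exposure 24 h; TGF-b1 by ELISA; bidirectional fit, DMSO baseline. Parallel SRB total-protein staining for cytotoxicity.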

[16] = read-out: Plasminogen activator inhibitor-1 (PAI1), SERPINE1 (gene 5054); test: BSK_BE3C_PAI1: BioMAP Diversity Plus: BE3C Assay for Plasminogen activator inhibitor-1 (PAI1) Biomarker Activity (AID 2283037); conditions: primary human bronchial epithelial cells; actives raise or lower the signal
Outline: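 Primary human lung bronchial epithelial cells; chemical dosing; 24 h; PAI-1 measured by ELISA; bidirectional fit referenced to DMSO as negative control.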

[17] = read-out: urokinase plasminogen activator (uPA), PLAU (gene 5328); test: BSK_BE3C_uPA: BioMAP Diversity Plus: BE3C Assay for urokinase plasminogen activator (uPA) Biomarker Activity (AID 2283038); conditions: primary human bronchial epithelial cells; actives raise or lower the signal;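 as to outcome: uPA protein level quantified by ELISA in cell cultures; uPA read one day after compound addition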
Outline: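 ELISA read-out of uPA in human lung primary bronchial epithelial cultures, 24 h post-dosing. Gain or loss of signal fitted bidirectionally relative to DMSO baseline; cytotoxicity checked in parallel cultures via SRB total protein stain.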

[18] = target: human Vitamin D Receptor (VDR), VDR (gene 7421) (UniProt P11473); test: ATG_VDR_TRANS: Attagene TRANS-FACTORIAL HepG2 Assay for human Vitamin D Receptor (VDR) (AID 2283022; active = hit-call score of the fitted dose curve at least 0.9, where 1 is the maximum)
Outline: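 RT-PCR/capillary electrophoresis read-out of reporter mRNA induction in transiently transfected HepG2; 24 h dosing; chimeric NR-Gal4 (TRANS format); gain-of-signal fit against DMSO baseline.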

[19] = BSK_4H_SRB: Viability Assessment in the BioMAP Diversity Plus: 4H Assay (AID 2283027); conditions: primary human endothelial cells (HUVEC);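 also: cells exposed to compound for 24 h before staining; curves fitted both ways versus DMSO so AC50 may be loss or gain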
Outline: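 Human umbilical vein endothelial cells were dosed with chemical and, after 24 h, fixed with 10% TCA, stained with 0.1% sulforhodamine B, and read at 560 nm to give total protein as a cytotoxicity measure. Bidirectional fitting relative to DMSO control.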

Chain of human Vitamin D Receptor (VDR), VDR (gene 7421) (P11473 whole entry, looked up, the tested form may be a part): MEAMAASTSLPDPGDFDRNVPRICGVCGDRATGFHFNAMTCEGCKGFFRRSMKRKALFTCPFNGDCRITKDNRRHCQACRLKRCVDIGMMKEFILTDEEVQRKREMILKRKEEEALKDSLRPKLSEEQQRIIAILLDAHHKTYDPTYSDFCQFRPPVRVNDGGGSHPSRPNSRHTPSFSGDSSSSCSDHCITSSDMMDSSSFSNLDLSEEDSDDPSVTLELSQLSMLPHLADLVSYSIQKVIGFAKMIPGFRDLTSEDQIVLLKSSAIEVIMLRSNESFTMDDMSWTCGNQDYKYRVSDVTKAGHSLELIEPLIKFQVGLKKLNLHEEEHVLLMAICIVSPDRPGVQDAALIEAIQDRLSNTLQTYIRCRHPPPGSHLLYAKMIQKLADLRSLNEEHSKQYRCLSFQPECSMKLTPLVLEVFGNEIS

O=c1ssc(Cl)c1Cl
AC50 [1]: 3.59 µM (active) | AC50 [2]: 7.48 µM (active) | AC50 [3]: 14.8 µM (active) | AC50 [4]: 9.81 µM (active) | AC50 [5]: 4.24 µM (active) | AC50 [6]: 4.74 µM (active) | AC50 [7]: 5.34 µM (active) | outcome [8]: inactive | AC50 [9]: 7.3 µM (active) | outcome [10]: inactive | AC50 [11]: 8.51 µM (active) | AC50 [12]: 3.91 µM (active) | AC50 [13]: 3.38 µM (active) | AC50 [14]: 12.6 µM (active) | AC50 [15]: 14.8 µM (active) | AC50 [16]: 11.7 µM (active) | AC50 [17]: 9.31 µM (active)

Nc1ccc(Sc2ccc(N)cc2)cc1
outcome [18]: inactive

O=S1(=O)OCC2C(CO1)C1(Cl)C(Cl)=C(Cl)C2(Cl)C1(Cl)Cl (stereo unspecified)
AC50 [1]: 24.1 µM (active) | outcome [2]: inactive | outcome [3]: inactive | outcome [4]: inactive | outcome [5]: inactive | AC50 [6]: 12.2 µM (active) | outcome [7]: inactive | outcome [8]: inactive | AC50 [9]: 9.1 µM (active) | outcome [10]: inactive | outcome [11]: inactive | AC50 [12]: 20 µM (active) | outcome [13]: inactive | outcome [14]: inactive | outcome [15]: inactive | outcome [16]: inactive | outcome [17]: inactive

Cc1ccc(O)cc1C
outcome [1]: inactive | outcome [2]: inactive | outcome [3]: inactive | outcome [4]: inactive | outcome [5]: inactive | outcome [6]: inactive | outcome [7]: inactive | outcome [8]: inactive | outcome [9]: inactive | outcome [10]: inactive | outcome [11]: inactive | outcome [12]: inactive | outcome [13]: inactive | outcome [14]: inactive | outcome [15]: inactive | outcome [16]: inactive | outcome [17]: inactive

ClC(Cl)(Cl)c1ccccc1
outcome [1]: inactive | outcome [2]: inactive | outcome [3]: inactive | outcome [4]: inactive | outcome [5]: inactive | outcome [6]: inactive | outcome [7]: inactive | outcome [8]: inactive | outcome [9]: inactive | outcome [10]: inactive | outcome [11]: inactive | outcome [12]: inactive | outcome [13]: inactive | outcome [14]: inactive | outcome [15]: inactive | outcome [16]: inactive | outcome [17]: inactive

CCCCN(CCCC)N=O
outcome [1]: inactive | outcome [2]: inactive | outcome [3]: inactive | outcome [4]: inactive | outcome [5]: inactive | outcome [6]: inactive | outcome [7]: inactive | outcome [8]: inactive | outcome [9]: inactive | outcome [10]: inactive | outcome [11]: inactive | outcome [12]: inactive | outcome [13]: inactive | outcome [14]: inactive | outcome [15]: inactive | outcome [16]: inactive | outcome [17]: inactive

O=C(O)C1C(C(=O)O)C2(Cl)C(Cl)=C(Cl)C1(Cl)C2(Cl)Cl (stereo unspecified)
outcome [1]: inactive | outcome [2]: inactive | outcome [3]: inactive | outcome [4]: inactive | outcome [5]: inactive | outcome [6]: inactive | outcome [7]: inactive | outcome [8]: inactive | outcome [9]: inactive | outcome [10]: inactive | outcome [11]: inactive | outcome [12]: inactive | outcome [13]: inactive | outcome [14]: inactive | outcome [15]: inactive | outcome [16]: inactive | outcome [17]: inactive

CCCCN(CCCC)SN(C)C(=O)Oc1cccc2c1OC(C)(C)C2
AC50 [1]: 29.8 µM (active) | AC50 [2]: 36.4 µM (active) | outcome [3]: inactive | outcome [4]: inactive | AC50 [5]: 37.5 µM (active) | AC50 [6]: 20.2 µM (active) | AC50 [19]: 27.2 µM (active) | outcome [7]: inactive | outcome [8]: inactive | AC50 [9]: 37.1 µM (active) | AC50 [10]: 31 µM (active) | outcome [11]: inactive | AC50 [12]: 30.4 µM (active) | outcome [13]: inactive | outcome [14]: inactive | outcome [15]: inactive | outcome [16]: inactive | outcome [17]: inactive
